Records with an inconclusive call do not appear. Calls of active or inactive are those of the source. The call rests on the fitted dose curve; in most records, active means well fitted cell-killing curve with a large enough effect; inconclusive means small, poorly fitted or top-dose-only effect; inactive means flat fitted curve, though single readings scatter.
On the % scale 0 is the no-effect control and ±100 the full control effect; potency means the concentration at half of the fitted maximal effect.

This test in a line: HPAF-II Cancer Cell Toxicity qHTS against the NCATS CANVASS Library (AID 1347346). Further: nearly all actives have a fitted effect of over 55% in size. The settings on record: HPAF-II viability, CellTiter-Glo ATP luminescence, 72 h; series mostly up to 38.3 µM; activity change, negative = cytotoxicity: at the top concentration. The text has this:
Natural products and their derivatives continue to be wellsprings of nascent therapeutic potential. However, many laboratories have limited resources for biological evaluation, leaving their previously isolated or synthesized compounds largely or completely untested. To address this issue, the Canvass library of natural products was assembled (https://tripod.nih.gov/canvass), in collaboration with academic and industry researchers, for quantitative high-throughput screening (qHTS) across a diverse set of cell-based and biochemical assays. The pure (>85% purity by liquid chromatography/mass spectrometry [LC/MS]) Canvass library of 346 natural products were submitted by 45 academic laboratories and companies around the world. We collected pure natural products to circumvent deconvolution and structure elucidation due to time and resource limitations. The library was formatted into 1536-well plates and evaluated in 50 qHTS (in an 11-pnt concentration series) bioassays with broad scope of disease-relevant mechanisms. The resulting data set from 50 different assays was then systematically analyzed to identify overall trends and specific natural products with interesting biological activities. Reported herein are the results of each individual qHTS and their corresponding assay protocol. National Center for Advancing Translational Sciences (NCATS), Rockville, MD National Institute of Health (NIH), Bethesda, Maryland
Cancer Cell Toxicity protocol for cell lines COV-362, OV-KATE, OV-SAHO, UWB1.289, UWB1.289-WTBRCA1, HEK-293, HPAF-II, Panc-1005, SW1088, or U-118MG. 1.#In a 1536 well, white solid bottom tissue culture plates (Corning 7494), corresponding cells (COV-362, OV-KATE, OV-SAHO, UWB1.289, UWB1.289-WTBRCA1, HEK-293, HPAF-II, Panc-1005, SW1088, or U-118MG) were dispensed in each well at a final concentration of 1000 cells / well (6uL volume) using the Multidrop Combi (Thermo Fisher Scientific) dispenser. 2.#The plates were incubated for 4 hours at 37 degrees C/5% CO2/95% Rh. 3.#Compounds were pin transferred (~23nL volume) via Wako Pin-tool (Wako Automation, Richmond VA) equipped with a 1536 pin head. The assay plates were treated with compounds in an 11-pnt concentration series with a final concentration range of […] to 85uM. 4.#Bortezomib was used as a single dose control (0.5mM column 4, rows 1 - 32) at a final concentration of 1.9uM and as a 16pnt titration (1mM; 1:2 dilution; 16-points; n = 2; column 3, rows 1 - 32) with final concentration range of 0.1nM - 3.8uM. 5.#The assay plates were incubated for 72 hours at 37 degrees C/5% CO2/95% Rh. 6.#3uL CellTiter-Glo detection reagent was then added to the plates (columns 2 - 48, rows 1 - 32) and incubated at room temperature for additional 15min. 7.#Luminescence signal was acquired via the ViewLux plate reader (PerkinElmer) using a clear filter, 2 second exposure and 2x binning settings.
Background: Quantitative high-throughput screening tests each substance at several concentrations.
Regarding `CO[C@@H](/C=C/CC/C=C/C(=O)O)[C@@H](O)[C@H](C)/C=C(\C)[C@@H](O)[C@H](C)C(=O)CCCC1CC(=O)NC(=O)C1`, the “activity change, negative = cytotoxicity” value was -15.6% (inactive). Still for that read-out and setting: under `c1ccc2c3c([nH]c2c1)CNCC3` stands -13.8% (inactive).

Turning to `CC1=CC(=O)C2=C(C)C[C@H](O)[C@@H]3[C@H](OC(=O)[C@@H]3C)[C@@H]12`, the “activity change, negative = cytotoxicity” value is -4.2% (inactive). Still for that read-out and setting: the figure for `CCN1C[C@]2(C)CC[C@@H](O)[C@]34C1[C@H](C[C@H]23)C12CCC(CC14)[C@](O)(CO)[C@H]2O` (some centres undefined) is 3.77% (inactive); for `CNCCc1c[nH]c2ccccc12` it is 4.87% (inactive). For `CCN1C[C@]2(C)CC[C@H](O)[C@]34C1C(C[C@H]23)[C@@]12CC[C@H](CC14)[C@](O)(COC(=O)c1ccc(OC)c(OC)c1)[C@H]2O` (some centres undefined), the “activity change, negative = cytotoxicity” value is -1.79% (inactive). On to `CNCCc1ccc(O)cc1`, for which the “activity change, negative = cytotoxicity” value was 5.73% (inactive). On to `CCC(=O)CCCCC[C@@H]1NC(=O)[C@H]2CCCCN2C(=O)[C@H]([C@@H](C)CC)NC(=O)[C@H](Cc2cn(OC)c3ccccc23)NC1=O`, for which the Potency was 0.841 µM (active).

For the molecule `C/C=C1/CN2CC[C@]34C(=Nc5ccccc53)[C@@H]2C[C@@H]1[C@H]4C(=O)OC`, the “activity change, negative = cytotoxicity” value was 4.66% [at 76 µM] (inactive). For `C[C@@H]1CC[C@@H](c2ccoc2)N2C[C@@]3(CC[C@@H]12)CS[C@@]1(CC[C@H]2[C@H](C)CC[C@@H](c4ccoc4)N2[C@@H]1O)C3`, the Potency is 2.98 µM (active). As for `CC1=CC2CC[C@@H]3[C@@H](C)C[C@H](C)[C@@H](C1)N23` (some centres undefined), the “activity change, negative = cytotoxicity” value was 2.86% (inactive). Still for that read-out and setting: the figure for `CC=C1CN(C=O)[C@H]2C[C@@H]1[C@@H](C(=O)OC)[C@@]13CCOC21Nc1ccccc13` (some centres undefined) is -4.82% (inactive). On the same count and under the same terms, under `CN(C)Cc1c[nH]c2ccccc12` stands -7.32% (inactive); under `CNCCc1ccccc1`, 0% (inactive). For `CO[C@H](c1ccccc1)[C@H]1NC(=O)C(C)NC(=O)C(C[C@@H](C)CO)N(C)C(=O)[C@@H](C(O)c2cn(C(C)(C)C3CO3)c3ccccc23)NC(=O)C(C(C)C=C(C)C)NC(=O)C(CC(C)C)N(C)C(=O)C(C(C)C)NC1=O` (some centres undefined), the “activity change, negative = cytotoxicity” value was -9.2% [at 22.9 µM] (inactive). `COc1ccc2c(c1)[nH]c1c(C)nccc12`: the Potency was 27.3 µM (active).

In the case of `CO[C@@H](/C=C/CC/C=C/C(=O)O)[C@@H](O)[C@H](C)[C@@H](O)/C(C)=C/[C@H](C)C(=O)CCCC1CC(=O)NC(=O)C1`, the “activity change, negative = cytotoxicity” value is 3.44% (inactive). In the case of `CCCC[C@@H]1CC[C@H]2CCCC(CCC)N12` (some centres undefined), the “activity change, negative = cytotoxicity” value is -7.04% (inactive). For `COC(=O)C1=C2Nc3ccccc3[C@@]23CCN2CC(C(C)=O)C1C[C@H]23` (some centres undefined), the Potency was 9.43 µM (active).

Take `CN1C(=O)[C@]23CC4C(C)(C)[C@@]5(C[C@@]41CN2CC[C@@]3(C)O)C(=O)Nc1c5ccc2c1OC=CC(C)(C)O2` (some centres undefined): the “activity change, negative = cytotoxicity” value is -15.9% (inactive). Regarding `CC(=O)N[C@H]1CCN2CCC[C@H]12`, the “activity change, negative = cytotoxicity” value is 2.6% [at 85.4 µM] (inactive). Still for that read-out and setting: under `CC[N@@+]1([O-])C[C@]2(C)CC[C@@H](O)[C@@]34C5C[C@H]6CC[C@@]5(C(C[C@H]23)C41)[C@H](O)[C@@]6(O)CO` (some centres undefined) stands 3.79% (inactive). For the molecule `CCCCC[C@@H]1OC(=O)[C@@H](C)N(C)C(=O)[C@H](CCCCC)OC(=O)C(C)N(C)C(=O)[C@H](CCCCC)OC(=O)[C@@H](C)N(C)C(=O)[C@H](CCCCC)OC(=O)C(C)N(C)C1=O` (some centres undefined), the Potency was 6.68 µM (active). On to `CCC[C@H]1CC[C@H]2[C@H](C)CCC[C@H]2N1`, for which the “activity change, negative = cytotoxicity” value is -14.6% (inactive).

For the molecule `NCCc1ccccc1`, the “activity change, negative = cytotoxicity” value is 0% (inactive). Still for that read-out and setting: under `C[C@]12CC(O)C3[C@@H](CCC4C[C@@H](O)CC[C@@]43CO)[C@@]1(O)CCC2C1=CC(=O)OC1` (some centres undefined) stands -5.91% (inactive); under `CC[C@@H]1CN2CC[C@@]3(O)C(=Nc4cccc(OC)c43)[C@@H]2C[C@@H]1/C(=C\OC)C(=O)OC`, -11.2% (inactive). With `COc1ccc(C23Oc4cc(OC)cc(OC)c4[C@](O)([C@H](c4ccccc4)C2C(=O)NCCCCNC(=O)c2ccccc2)[C@@H]3O)cc1` (some centres undefined), the “activity change, negative = cytotoxicity” value was 6.32% (inactive).

Consider `O=C(c1ccccc1O)c1[nH]c(Cl)c(Cl)c1-n1c(C(=O)c2ccccc2O)cc(Cl)c1Cl`, for which the Potency was 1.33 µM (active).

(Values after PubChem BioAssay (NCATS).)
